{"source": "PubChem BioAssay (NCI)", "note": "About 83,000 compounds went through this panel and 20% of them were active in at least one assay; those are over-represented in the sample as a whole.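 Negative percent growth values reflect cell death: -40 means 40% of the cells present at the start died, and -100 means all died.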 Calls of active or inactive are those of the source. Rule for the calls: active = growth percent below 10; inactive = the rest.", "data": [{"system": "OVCAR-5 ovarian", "assay": "NCI-60 one-dose screen, 48 h (100 = growth as untreated, 0 = no growth, -100 = all killed)", "details": "10 µM unless noted", "values": [{"smiles": "O=C(Cn1c2ccccc2c2ccncc21)N/N=C/c1c[nH]c2ccccc12", "growth": "107% (inactive)"}, {"smiles": "CC1(C)CC(=O)C2=C(C1)OC1=C(C(=O)CC(C)(C)C1)C2c1ccc(OCc2cn(-c3ccc(F)cc3F)nn2)cc1", "growth": "124% (inactive)"}, {"smiles": "c1ccc2c(c1)Oc1cccnc1-n1nccc1-2", "growth": "107% (inactive)"}, {"smiles": "NC(=NCCCOc1ccc(F)cc1)Nc1ccc(Cl)c(Cl)c1", "growth": "81.5% (inactive)"}, {"smiles": "O=C1OC(N(Cc2ccc(Cl)cc2)c2ccccc2)c2ccccc21", "note": "(stereo unspecified)", "growth": "109% (inactive)"}, {"smiles": "O=C(Nc1cccc([N+](=O)[O-])c1)Nc1cccc([N+](=O)[O-])c1", "growth": "89.6% (inactive)"}, {"smiles": "CCOc1ccc(-n2c(-c3cc(OC)c(OC)c(OC)c3)nnc2-c2ccc(OC)cc2N)cc1", "growth": "95.5% (inactive)"}, {"smiles": "CC(=O)CC/C=C(\\C)[C@H](O)[C@H](C)C(=O)O[C@H]1C[C@H](C)C=C2C=C[C@@]3(C)O[C@@H](O)CC(=O)[C@]3(C)[C@H]21", "growth": "-10% (active)"}, {"smiles": "Cc1cccc[n+]1CCC[n+]1ccccc1C", "growth": "109% (inactive)"}, {"smiles": "C#CC(=O)/C=C/CCCCCCC#CC(=O)CCC(=O)C#CCCCCCC/C=C/C(=O)C#C", "growth": "57.7% (inactive)"}, {"smiles": "COc1ccc2c(c1)OC(N)=C(C#N)C2c1ccc(F)cc1", "note": "(stereo unspecified)", "growth": "56.4% (inactive)"}, {"smiles": "CC1=C2C(=C[C@@](C)(CO)[C@@H]2OC(=O)N(C)CCN(C)C(=O)OC(C)(C)C)C(=O)[C@](C)(O)C12CC2", "growth": "19.2% (inactive)"}, {"smiles": "COc1ccc2c(-c3ccc(F)cc3)c(C#N)c(=NC(C)=O)oc2c1", "growth": "103% (inactive)"}, {"smiles": "CC(C)(C)OC(=O)NCc1cccc(N=C=S)c1", "growth": "65.2% (inactive)"}, {"smiles": "CN(C)CCS(=O)(=O)Nc1cc(-c2ccc3ncnc(Nc4ccc(F)c(Cl)c4)c3c2)cnc1Cl", "growth": "-22.4% (active)"}, {"smiles": "C=C1C(=O)O[C@H]2[C@H]1CC/C(COC(=O)c1ccc(Cl)nc1)=C\\CC[C@@]1(C)O[C@@H]21", "growth": "27.2% (inactive)"}, {"smiles": "C=CC(=O)NC(=O)Nc1ccccc1Cl", "growth": "111% (inactive)"}, {"smiles": "Nc1nc(-c2cc3c(cc2Cl)NC(=O)/C3=C/c2ccc(Cl)cc2)cs1", "growth": "92% (inactive)"}, {"smiles": "COc1cc2ncn3c(=O)c4c5c(sc4nc3c2cc1OC)CCCCC5", "growth": "98.6% (inactive)"}, {"smiles": "CCn1cc(C(=O)O)c(=O)c2cc(F)c(N3CCN(CC(=O)Nc4ccc(C(C)=O)cc4)CC3)cc21", "growth": "107% (inactive)"}, {"smiles": "CCNC(=O)Oc1ccc(/C(=C(/CC)Cc2ccccc2)c2ccc(OCCN3CCOCC3)cc2)cc1", "growth": "94.8% (inactive)"}, {"smiles": "CCCCCCCCCCCCCCCCNc1ccccc1", "growth": "115% (inactive)"}, {"smiles": "CC(/C=C/C=C(\\C)[C@H](O)[C@H](C)C(=O)O[C@H]1C[C@H](C)C=C2C=C[C@@]3(C)O[C@@H](O)CC(=O)[C@]3(C)[C@H]21)=C\\C=C\\C(=O)O", "growth": "18.6% (inactive)"}, {"smiles": "COc1ccc2c(c1)OC(N(C(C)=O)C(C)=O)=C(C#N)C2c1ccc(F)cc1", "note": "(stereo unspecified)", "growth": "65.2% (inactive)"}, {"smiles": "N#Cc1c(N)nc(Cl)c(C#N)c1C(=O)c1ccccc1", "growth": "91.2% (inactive)"}, {"smiles": "CCCCCCCC(=O)SCC/C=C/[C@@H]1CC(=O)NCc2nc(cs2)C2=N[C@@](C)(CS2)C(=O)N[C@@H](C(C)C)C(=O)N1", "growth": "22.5% (inactive)"}, {"smiles": "COC(=O)c1ccc2c(c1)Oc1ccc(Cl)cc1-c1cc(C)nn1-2", "growth": "91.2% (inactive)"}, {"smiles": "Nc1n[nH]c2cccc(C#Cc3cccc(NC(=O)c4cccc(C(F)(F)F)c4)c3)c12", "growth": "31.3% (inactive)"}, {"smiles": "Cc1ccc(NC(=O)CN2CCOCC2)cc1Cl", "growth": "99.9% (inactive)"}, {"smiles": "C=C1C(=O)O[C@H]2[C@H]1CC/C(COC(=O)c1ccc(C#N)cc1)=C\\CC[C@@]1(C)O[C@@H]21", "growth": "34.5% (inactive)"}, {"smiles": "C=CC(C)(O)CCC1C(=C)CCC2C(C)(C)CCCC12C", "note": "(stereo unspecified)", "growth": "106% (inactive)"}, {"smiles": "CCOC(=O)c1noc2c1CCc1cn(Cc3cc(OC)cc(OC)c3)cc1-2", "growth": "108% (inactive)"}, {"smiles": "Nc1nc(Nc2ccc(OCc3cccc(F)c3)cc2)c2c(n1)[nH]c1ccc(O)cc12", "growth": "0.474% (active)"}, {"smiles": "C#C[C@@]1(O)[C@@H](CO)O[C@@H](n2cc(Br)c3c(Cl)ccnc32)[C@@H]1O", "growth": "40.8% (inactive)"}, {"smiles": "C=C1C(=O)O[C@H]2[C@H]1CC/C(CNC(=O)/C1=C/CC[C@@]3(C)O[C@H]3[C@H]3OC(=O)C(=C)[C@@H]3CC1)=C\\CC[C@@]1(C)O[C@@H]21", "growth": "111% (inactive)"}, {"smiles": "COc1ccc(N)c(S)c1", "growth": "104% (inactive)"}, {"smiles": "C=CC(=O)Nc1cccc(Nc2nc(Nc3ccc(OCCOC(F)F)cc3)ncc2F)c1", "growth": "45.6% (inactive)"}, {"smiles": "O=C(c1ccccc1)[C@H]1[C@@H]2CCCN2[C@]2(C(=O)Nc3ccc(F)cc32)[C@]12C(=O)Nc1ccccc12", "growth": "91.7% (inactive)"}]}, {"system": "OVCAR-4 ovarian", "assay": "NCI-60 one-dose screen, 48 h (100 = growth as untreated, 0 = no growth, -100 = all killed)", "details": "10 µM unless noted", "values": [{"smiles": "O=C(Cn1c2ccccc2c2ccncc21)N/N=C/c1c[nH]c2ccccc12", "growth": "-60% (active)"}, {"smiles": "CC1(C)CC(=O)C2=C(C1)OC1=C(C(=O)CC(C)(C)C1)C2c1ccc(OCc2cn(-c3ccc(F)cc3F)nn2)cc1", "growth": "94.4% (inactive)"}, {"smiles": "c1ccc2c(c1)Oc1cccnc1-n1nccc1-2", "growth": "110% (inactive)"}, {"smiles": "NC(=NCCCOc1ccc(F)cc1)Nc1ccc(Cl)c(Cl)c1", "growth": "59.9% (inactive)"}, {"smiles": "O=C1OC(N(Cc2ccc(Cl)cc2)c2ccccc2)c2ccccc21", "note": "(stereo unspecified)", "growth": "116% (inactive)"}, {"smiles": "O=C(Nc1cccc([N+](=O)[O-])c1)Nc1cccc([N+](=O)[O-])c1", "growth": "39.3% (inactive)"}, {"smiles": "CCOc1ccc(-n2c(-c3cc(OC)c(OC)c(OC)c3)nnc2-c2ccc(OC)cc2N)cc1", "growth": "74.7% (inactive)"}, {"smiles": "CC(=O)CC/C=C(\\C)[C@H](O)[C@H](C)C(=O)O[C@H]1C[C@H](C)C=C2C=C[C@@]3(C)O[C@@H](O)CC(=O)[C@]3(C)[C@H]21", "growth": "-21.9% (active)"}, {"smiles": "Cc1cccc[n+]1CCC[n+]1ccccc1C", "growth": "110% (inactive)"}, {"smiles": "C#CC(=O)/C=C/CCCCCCC#CC(=O)CCC(=O)C#CCCCCCC/C=C/C(=O)C#C", "growth": "23.5% (inactive)"}, {"smiles": "COc1ccc2c(c1)OC(N)=C(C#N)C2c1ccc(F)cc1", "note": "(stereo unspecified)", "growth": "69% (inactive)"}, {"smiles": "CC1=C2C(=C[C@@](C)(CO)[C@@H]2OC(=O)N(C)CCN(C)C(=O)OC(C)(C)C)C(=O)[C@](C)(O)C12CC2", "growth": "43.8% (inactive)"}, {"smiles": "COc1ccc2c(-c3ccc(F)cc3)c(C#N)c(=NC(C)=O)oc2c1", "growth": "92.5% (inactive)"}, {"smiles": "CC(C)(C)OC(=O)NCc1cccc(N=C=S)c1", "growth": "57.1% (inactive)"}, {"smiles": "CN(C)CCS(=O)(=O)Nc1cc(-c2ccc3ncnc(Nc4ccc(F)c(Cl)c4)c3c2)cnc1Cl", "growth": "19.3% (inactive)"}, {"smiles": "C=C1C(=O)O[C@H]2[C@H]1CC/C(COC(=O)c1ccc(Cl)nc1)=C\\CC[C@@]1(C)O[C@@H]21", "growth": "27.9% (inactive)"}, {"smiles": "C=CC(=O)NC(=O)Nc1ccccc1Cl", "growth": "103% (inactive)"}, {"smiles": "Nc1nc(-c2cc3c(cc2Cl)NC(=O)/C3=C/c2ccc(Cl)cc2)cs1", "growth": "48.6% (inactive)"}, {"smiles": "COc1cc2ncn3c(=O)c4c5c(sc4nc3c2cc1OC)CCCCC5", "growth": "101% (inactive)"}, {"smiles": "CCn1cc(C(=O)O)c(=O)c2cc(F)c(N3CCN(CC(=O)Nc4ccc(C(C)=O)cc4)CC3)cc21", "growth": "113% (inactive)"}, {"smiles": "CCNC(=O)Oc1ccc(/C(=C(/CC)Cc2ccccc2)c2ccc(OCCN3CCOCC3)cc2)cc1", "growth": "45.9% (inactive)"}, {"smiles": "CCCCCCCCCCCCCCCCNc1ccccc1", "growth": "105% (inactive)"}, {"smiles": "CC(/C=C/C=C(\\C)[C@H](O)[C@H](C)C(=O)O[C@H]1C[C@H](C)C=C2C=C[C@@]3(C)O[C@@H](O)CC(=O)[C@]3(C)[C@H]21)=C\\C=C\\C(=O)O", "growth": "23% (inactive)"}, {"smiles": "COc1ccc2c(c1)OC(N(C(C)=O)C(C)=O)=C(C#N)C2c1ccc(F)cc1", "note": "(stereo unspecified)", "growth": "81.9% (inactive)"}, {"smiles": "N#Cc1c(N)nc(Cl)c(C#N)c1C(=O)c1ccccc1", "growth": "96.7% (inactive)"}, {"smiles": "CCCCCCCC(=O)SCC/C=C/[C@@H]1CC(=O)NCc2nc(cs2)C2=N[C@@](C)(CS2)C(=O)N[C@@H](C(C)C)C(=O)N1", "growth": "31% (inactive)"}, {"smiles": "COC(=O)c1ccc2c(c1)Oc1ccc(Cl)cc1-c1cc(C)nn1-2", "growth": "-6.66% (active)"}, {"smiles": "Nc1n[nH]c2cccc(C#Cc3cccc(NC(=O)c4cccc(C(F)(F)F)c4)c3)c12", "growth": "44.1% (inactive)"}, {"smiles": "Cc1ccc(NC(=O)CN2CCOCC2)cc1Cl", "growth": "94.7% (inactive)"}, {"smiles": "C=C1C(=O)O[C@H]2[C@H]1CC/C(COC(=O)c1ccc(C#N)cc1)=C\\CC[C@@]1(C)O[C@@H]21", "growth": "35.9% (inactive)"}, {"smiles": "C=CC(C)(O)CCC1C(=C)CCC2C(C)(C)CCCC12C", "note": "(stereo unspecified)", "growth": "114% (inactive)"}, {"smiles": "CCOC(=O)c1noc2c1CCc1cn(Cc3cc(OC)cc(OC)c3)cc1-2", "growth": "113% (inactive)"}, {"smiles": "Nc1nc(Nc2ccc(OCc3cccc(F)c3)cc2)c2c(n1)[nH]c1ccc(O)cc12", "growth": "-62.2% (active)"}, {"smiles": "C#C[C@@]1(O)[C@@H](CO)O[C@@H](n2cc(Br)c3c(Cl)ccnc32)[C@@H]1O", "growth": "26.9% (inactive)"}, {"smiles": "C=C1C(=O)O[C@H]2[C@H]1CC/C(CNC(=O)/C1=C/CC[C@@]3(C)O[C@H]3[C@H]3OC(=O)C(=C)[C@@H]3CC1)=C\\CC[C@@]1(C)O[C@@H]21", "growth": "86.9% (inactive)"}, {"smiles": "COc1ccc(N)c(S)c1", "growth": "96% (inactive)"}, {"smiles": "C=CC(=O)Nc1cccc(Nc2nc(Nc3ccc(OCCOC(F)F)cc3)ncc2F)c1", "growth": "40.6% (inactive)"}, {"smiles": "O=C(c1ccccc1)[C@H]1[C@@H]2CCCN2[C@]2(C(=O)Nc3ccc(F)cc32)[C@]12C(=O)Nc1ccccc12", "growth": "81.6% (inactive)"}]}]}
